In PubChem BioAssay:
Records with an inconclusive call do not appear. Calls of active or inactive are those of the source.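 How the source made its calls, unless noted: active means cell viability at or below a set limit in both duplicate runs, the limit being the all-compound median minus 4 SD (cut at about 23% in these data, passing the limit was not always enough); inconclusive means no clear call, values can overlap the other calls; inactive means the rest.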

Assay: doxorubicin toxicity protection in MRP-1 cells – H69AR cells, CellTiter-Glo, duplicate, MRP-1 activator project, pilot screen (AID 807;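 active means viability increase at or above a cutoff of the median across tested compounds plus 3 SD, cut at about 8.5% in these data, passing the limit was not always enough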;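 further: compound pretreatment 18-22 h then 72 h combined with doxorubicin; 0% = doxorubicin alone and 100% = vehicle without doxorubicin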)
Settings: H69AR viability with doxorubicin, CellTiter-Glo luminescence; at 10 µM; active compounds read high

Row | SMILES | viability increase
1 | COc1cc(Cl)c(S(=O)(=O)n2cnc(C)c2)cc1Cl | 0.28% (inactive)
2 | O=C(CN1CCOc2ccccc21)NCc1ccccc1 | -6.69% (inactive)
3 | CC(C)CCNC(=O)CCS(=O)(=O)c1cccc2nonc12 | -1.75% (inactive)
4 | O=C1CC(c2ccc(S(=O)(=O)NCc3ccccc3)cc2)CN1 (stereo not given) | -2.13% (inactive)
5 | CC(=O)c1ccc(NC(=O)CSC(C)C)cc1 | -0.64% (inactive)
6 | CCn1cc(C(=O)NCC2CCCO2)c2cc(OC)c(OC)cc2c1=O (stereo not given) | -1.89% (inactive)
7 | COc1ccc(CNc2nc3c(c(=O)[nH]c(=O)n3C)n2Cc2ccccc2C)cc1 | -4.3% (inactive)
8 | Cc1cc(C)nc(NS(=O)(=O)c2ccc(Br)s2)c1 | -0.89% (inactive)
9 | CC(C)CCSc1nnc(Cn2c(=O)sc3ccccc32)n1C | 0.27% (inactive)
10 | O=P(/C(=N/O)Sc1ccccc1)(N1CCOCC1)N1CCOCC1 | -4.88% (inactive)
11 | CC1(C)Cc2c(C#N)c(N)sc(=S)c2CO1 | -1.77% (inactive)
12 | CCOC(=O)N1CCN(C(=O)COc2ccc(Br)cc2)CC1 | 1.9% (inactive)
13 | COc1ccc(-c2nc(C(N)=O)c3[nH]c(=O)n(-c4ccccc4OC)c3n2)c(OC)c1 | -4.59% (inactive)
14 | O=C(Nc1nc(-c2ccccc2)cs1)c1cccs1 | -1.21% (inactive)
15 | CC(NC(=O)C1CCC1)c1ccc2c(c1)OCO2 (stereo not given) | -2.08% (inactive)
16 | Cc1cc(N2C(=O)CC(Cc3ccccc3)C2=O)no1 (stereo not given) | 1.08% (inactive)
17 | Cc1cc(C)n2nc3nc4c(cc3c2n1)CCCC4 | -4.42% (inactive)
18 | O=C(Nc1ccncc1)c1ccccc1F | -3.04% (inactive)
19 | COC(=O)C1C(=O)c2c([nH]c(C(=O)OC3CCCCCC3)c2C)CC1C (stereo not given) | -2.6% (inactive)
20 | O=C1CCC(=O)N1c1ccc(CSc2nnnn2C2CCCCC2)cc1 | 0.3% (inactive)

Row | SMILES | viability increase
21 | Cc1ccc(C2CC(c3cccc(C)c3)n3ncnc3N2)cc1 (stereo not given) | -0.97% (inactive)
22 | CCOc1cccc(NC(=O)c2ccc(S(=O)(=O)N(C)C)cc2)c1 | -2.48% (inactive)
23 | COc1ccc(C2N(c3ccc(OC)cc3)C(=O)C3CCCN32)cc1 (stereo not given) | -1.64% (inactive)
24 | Fc1cccc(-c2cc3nc4c(c(N5CCC6(CC5)OCCO6)n3n2)CCCC4)c1 | -3.94% (inactive)
25 | O=C(COC(=O)C1CC(=O)N(C2CCCCC2)C1)c1ccc(F)cc1 (stereo not given) | -2.49% (inactive)
26 | CCOC(=O)CSC(CC)C(=O)Nc1nnc(CC)s1 (stereo not given) | 2.67% (inactive)
27 | CC(=O)c1cccc(NC(=O)Nc2cc3sccc3n2C)c1 | -3.17% (inactive)
28 | CN(C)S(=O)(=O)c1ccc(C(=O)Nc2ccc(F)cc2F)cc1 | 1.08% (inactive)
29 | Cc1ccc(C(=O)N2CCN(c3ccccc3)CC2)cc1C | 0.84% (inactive)
30 | CC(=O)c1c(C)nc2ccc(Br)cc2c1C(=O)O | -1.9% (inactive)
31 | COc1ccc(-c2nc(CS(=O)CC(=O)NCC3CCCO3)c(C)o2)cc1 (stereo not given) | -2.38% (inactive)
32 | Cn1cccc1Cc1nnc(SCC(=O)Nc2nccs2)n1CCc1ccccc1 | -2.32% (inactive)
33 | CCCC(=O)c1cc(F)c(N2CCN(S(=O)(=O)c3ccccc3)CC2)cc1C | 1.53% (inactive)
34 | COc1ccccc1CNC(=O)c1cnc2ccccn2c1=O | -0.15% (inactive)
35 | O=C(O)c1cccc(-n2cnnn2)c1 | 0.82% (inactive)
36 | Cc1oc(-c2ccc(Cl)cc2)nc1CS(=O)CC(=O)NCCN1CCCC1 (stereo not given) | -1.14% (inactive)
37 | O=C(CCn1c(=S)[nH]c2ccccc2c1=O)N1CCOCC1 | 0.5% (inactive)
38 | CCCC(=O)C1=C(O)C(C(=O)OC)C(C)(C)CC1=Nc1ccccc1 (stereo not given) | -0.91% (inactive)
39 | O=C(Nc1nccs1)c1cc(S(=O)(=O)N2CCCCC2)ccc1Cl | 0.46% (inactive)
40 | COC(=O)Nc1c(C(=O)OC)cc(OC)c(OC)c1OC | -2.87% (inactive)

Assay: viability of HCT116 without oncogenic beta-catenin – human colon tumor cells, pilot screen (AID 823);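 further: 0% = wells killed by 20 µM Hyamine and 100% = untreated DMSO cell wells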
Settings: HCT116 beta-catenin knockout viability, CellTiter-Glo, 60 h; at 10 µM; active compounds read low

Row | SMILES | viability
41 | COc1cc(Cl)c(S(=O)(=O)n2cnc(C)c2)cc1Cl | 101% (inactive)
42 | O=C(CN1CCOc2ccccc21)NCc1ccccc1 | 98.2% (inactive)
43 | CC(C)CCNC(=O)CCS(=O)(=O)c1cccc2nonc12 | 105% (inactive)
44 | O=C1CC(c2ccc(S(=O)(=O)NCc3ccccc3)cc2)CN1 (stereo not given) | 101% (inactive)
45 | CC(=O)c1ccc(NC(=O)CSC(C)C)cc1 | 102% (inactive)
46 | CCn1cc(C(=O)NCC2CCCO2)c2cc(OC)c(OC)cc2c1=O (stereo not given) | 95.4% (inactive)
47 | COc1ccc(CNc2nc3c(c(=O)[nH]c(=O)n3C)n2Cc2ccccc2C)cc1 | 96.2% (inactive)
48 | Cc1cc(C)nc(NS(=O)(=O)c2ccc(Br)s2)c1 | 95.9% (inactive)
49 | CC(C)CCSc1nnc(Cn2c(=O)sc3ccccc32)n1C | 79.8% (inactive)
50 | O=P(/C(=N/O)Sc1ccccc1)(N1CCOCC1)N1CCOCC1 | 90% (inactive)
51 | CC1(C)Cc2c(C#N)c(N)sc(=S)c2CO1 | 101% (inactive)
52 | CCOC(=O)N1CCN(C(=O)COc2ccc(Br)cc2)CC1 | 100% (inactive)
53 | COc1ccc(-c2nc(C(N)=O)c3[nH]c(=O)n(-c4ccccc4OC)c3n2)c(OC)c1 | 74.1% (inactive)
54 | O=C(Nc1nc(-c2ccccc2)cs1)c1cccs1 | 66.3% (inactive)
55 | CC(NC(=O)C1CCC1)c1ccc2c(c1)OCO2 (stereo not given) | 97.5% (inactive)
56 | Cc1cc(N2C(=O)CC(Cc3ccccc3)C2=O)no1 (stereo not given) | 103% (inactive)
57 | Cc1cc(C)n2nc3nc4c(cc3c2n1)CCCC4 | 88.2% (inactive)
58 | O=C(Nc1ccncc1)c1ccccc1F | 94.3% (inactive)
59 | COC(=O)C1C(=O)c2c([nH]c(C(=O)OC3CCCCCC3)c2C)CC1C (stereo not given) | 102% (inactive)
60 | O=C1CCC(=O)N1c1ccc(CSc2nnnn2C2CCCCC2)cc1 | 103% (inactive)

Row | SMILES | viability
61 | Cc1ccc(C2CC(c3cccc(C)c3)n3ncnc3N2)cc1 (stereo not given) | 85.7% (inactive)
62 | CCOc1cccc(NC(=O)c2ccc(S(=O)(=O)N(C)C)cc2)c1 | 98.6% (inactive)
63 | COc1ccc(C2N(c3ccc(OC)cc3)C(=O)C3CCCN32)cc1 (stereo not given) | 106% (inactive)
64 | Fc1cccc(-c2cc3nc4c(c(N5CCC6(CC5)OCCO6)n3n2)CCCC4)c1 | 70.6% (inactive)
65 | O=C(COC(=O)C1CC(=O)N(C2CCCCC2)C1)c1ccc(F)cc1 (stereo not given) | 108% (inactive)
66 | CCOC(=O)CSC(CC)C(=O)Nc1nnc(CC)s1 (stereo not given) | 102% (inactive)
67 | CC(=O)c1cccc(NC(=O)Nc2cc3sccc3n2C)c1 | 98.2% (inactive)
68 | CN(C)S(=O)(=O)c1ccc(C(=O)Nc2ccc(F)cc2F)cc1 | 95.5% (inactive)
69 | Cc1ccc(C(=O)N2CCN(c3ccccc3)CC2)cc1C | 101% (inactive)
70 | CC(=O)c1c(C)nc2ccc(Br)cc2c1C(=O)O | 98.2% (inactive)
71 | COc1ccc(-c2nc(CS(=O)CC(=O)NCC3CCCO3)c(C)o2)cc1 (stereo not given) | 97.8% (inactive)
72 | Cn1cccc1Cc1nnc(SCC(=O)Nc2nccs2)n1CCc1ccccc1 | 103% (inactive)
73 | CCCC(=O)c1cc(F)c(N2CCN(S(=O)(=O)c3ccccc3)CC2)cc1C | 90.3% (inactive)
74 | COc1ccccc1CNC(=O)c1cnc2ccccn2c1=O | 97.8% (inactive)
75 | O=C(O)c1cccc(-n2cnnn2)c1 | 104% (inactive)
76 | Cc1oc(-c2ccc(Cl)cc2)nc1CS(=O)CC(=O)NCCN1CCCC1 (stereo not given) | 91.1% (inactive)
77 | O=C(CCn1c(=S)[nH]c2ccccc2c1=O)N1CCOCC1 | 105% (inactive)
78 | CCCC(=O)C1=C(O)C(C(=O)OC)C(C)(C)CC1=Nc1ccccc1 (stereo not given) | 91.2% (inactive)
79 | O=C(Nc1nccs1)c1cc(S(=O)(=O)N2CCCCC2)ccc1Cl | 99.7% (inactive)
80 | COC(=O)Nc1c(C(=O)OC)cc(OC)c(OC)c1OC | 94.7% (inactive)
